Among all 5,500 compounds or so, about 2,000 (36%) were called active. Roughly 18% stayed inconclusive and do not appear here. Cut-off read from the data, not from the text of the source: active = normalized growth mostly below about 0.91 (no sharp cut-off); inconclusive = no clear call, values can overlap the other calls; inactive = mostly above about 0.92. Some of the results follow.
Assay: chemical genetic growth profiling, strain panel (AID 1159580);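 note: tested at 20 µM; growth read once vehicle control cultures reached saturation at 30 °C; 1 = growth at the plate median or of vehicle wells; lower values mean less growth of the strain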
Conditions: growth OD
[1] = S. cerevisiae deletion strains, locus YAL013W, strain DEP1, hits give low values
[2] = S. cerevisiae deletion strains, locus YBR229C, strain ROT2, hits give low values
[3] = S. cerevisiae deletion strains, locus YDL101C, strain DUN1, hits give low values
[4] = S. cerevisiae deletion strains, locus YDR150W, strain NUM1, hits give low values
[5] = S. cerevisiae deletion strains, locus YEL061C, strain CIN8, hits give low values
[6] = S. cerevisiae deletion strains, locus YGR078C, strain PAC10, hits give low values
[7] = S. cerevisiae deletion strains, locus YHR030C, strain SLT2, hits give low values
[8] = S. cerevisiae deletion strains, locus YHR087W, strain rtc3, hits give low values
[9] = S. cerevisiae deletion strains, locus YJL187C, strain SWE1, hits give low values
[10] = S. cerevisiae deletion strains, locus YJR043C, strain POL32, hits give low values
[11] = S. cerevisiae deletion strains, locus YJR075W, strain HOC1, hits give low values
[12] = S. cerevisiae deletion strains, locus YLR039C, strain RIC1, hits give low values
[13] = S. cerevisiae deletion strains, locus YLR058C, strain SHM2 (second series), hits give low values
[14] = S. cerevisiae deletion strains, locus YLR085C, strain ARP6, hits give low values
[15] = S. cerevisiae deletion strains, locus YLR262C, strain YPT6, hits give low values
[16] = S. cerevisiae deletion strains, locus YML094W, strain GIM5, hits give low values
[17] = S. cerevisiae deletion strains, locus YMR219W, strain ESC1, hits give low values
[18] = S. cerevisiae deletion strains, locus YMR263W, strain SAP30, hits give low values
[19] = S. cerevisiae deletion strains, locus YNL128W, strain TEP1, hits give low values
[20] = S. cerevisiae deletion strains, locus YNL153C, strain GIM3, hits give low values
[21] = S. cerevisiae deletion strains, locus YNL298W, strain CLA4 (second series), hits give low values
[22] = S. cerevisiae deletion strains, locus YNL322C, strain KRE1, hits give low values
[23] = S. cerevisiae deletion strains, locus YNR030W, strain Alg12, hits give low values
[24] = S. cerevisiae deletion strains, locus YPL055C, strain LGE1, hits give low values
[25] = S. cerevisiae deletion strains, locus YPL241C, strain CIN2, hits give low values
[26] = S. cerevisiae deletion strains, locus YPR135W, strain CTF4, hits give low values

Measured: normalized growth

O=C1c2ccccc2C(=O)N1CNc1cccc(Cl)c1
inactive: [1] 0.983 | [2] 1 | [3] 0.972 | [4] 0.931 | [5] 0.986 | [6] 0.963 | [7] 0.959 | [8] 1 | [9] 1.01 | [10] 0.943 | [11] 0.951 | S. cerevisiae deletion strains, locus YKL190W, strain CNB1, hits give low values 1.02 | [12] 1.01 | [13] 1 | [14] 0.96 | [15] 0.98 | [16] 0.96 | [17] 1 | [18] 0.984 | [19] 1 | [20] 0.94 | [21] 0.943 | [22] 1.01 | [23] 0.95 | S. cerevisiae deletion strains, locus YOL006C, strain TOP1, hits give low values 0.993 | [24] 0.978 | [25] 0.971 | [26] 0.894 | S. cerevisiae strains, strain wild type, hits give low values 1.01

O=C(CNc1cccc(Cl)c1)c1ccc(Cl)cc1
inactive: [1] 0.971 | [2] 0.933 | S. cerevisiae deletion strains, locus YCL061C, strain MRC1, hits give low values 0.975 | [3] 0.952 | S. cerevisiae deletion strains, locus YDL134C, strain PPH21, hits give low values 0.948 | [4] 0.89 | [5] 0.954 | [6] 0.945 | [7] 0.766 | [8] 0.923 | [10] 0.98 | [11] 0.936 | [12] 0.954 | [13] 0.953 | [14] 0.801 | [15] 0.898 | [16] 0.938 | [17] 0.964 | [18] 0.908 | S. cerevisiae deletion strains, locus YMR307W, strain GAS1, hits give low values 0.862 | [19] 0.973 | [20] 0.97 | [21] 0.937 | [22] 0.951 | [23] 0.89 | [24] 0.832 | [25] 0.899 | [26] 0.824
active: S. cerevisiae deletion strains, locus YGR229C, strain SMI1, hits give low values 0.935 | [9] 0.933

Source: PubChem BioAssay AID1159580 (chemical genetic matrix, 2015)
